Values without a mark were called inactive. Records with an inconclusive call do not appear. Calls of active or inactive are those of the source. Unless noted, the call rests on the fitted dose curve; in most records, active means well fitted curve in the direction sought with a large enough effect; inconclusive means small, poorly fitted or top-dose-only effect, or another doubt; inactive means no such curve, though single readings can be large; an effect the other way counts as inactive or inconclusive.
What was measured:
[1] = biological target: Lysosomal acid glucosylceramidase (Homo sapiens) (UniProt P04062); test: Glucocerebrosidase-p2 (AID 348; in the data active means potency below about 10 µM; further: potency means the concentration at half of the fitted maximal effect); conditions: purified GBA, blue fluorogenic substrate, 40 min
Chain of Lysosomal acid glucosylceramidase (Homo sapiens) (P04062 whole entry, looked up): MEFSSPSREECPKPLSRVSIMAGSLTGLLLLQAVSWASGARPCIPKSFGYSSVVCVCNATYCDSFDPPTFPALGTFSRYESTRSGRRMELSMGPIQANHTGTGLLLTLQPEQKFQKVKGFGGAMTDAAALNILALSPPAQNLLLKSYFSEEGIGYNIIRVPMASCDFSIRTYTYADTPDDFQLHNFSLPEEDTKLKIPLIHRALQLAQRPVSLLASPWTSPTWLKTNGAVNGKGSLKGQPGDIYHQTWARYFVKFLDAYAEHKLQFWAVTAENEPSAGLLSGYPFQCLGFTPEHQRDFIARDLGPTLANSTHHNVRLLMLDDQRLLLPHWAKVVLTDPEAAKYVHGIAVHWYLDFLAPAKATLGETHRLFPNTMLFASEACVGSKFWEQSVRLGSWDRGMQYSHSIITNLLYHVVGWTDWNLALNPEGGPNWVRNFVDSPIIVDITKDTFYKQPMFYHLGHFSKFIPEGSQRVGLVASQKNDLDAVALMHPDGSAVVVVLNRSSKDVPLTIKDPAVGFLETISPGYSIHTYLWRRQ
Procedure, shortened: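 Compounds titrated from 0.6 nM upwards against 0.2 nM enzyme in pH 5.9 citric acid/KH2PO4, taurocholate, tween-20; blue fluorogenic substrate 80 uM, 40 min room temperature, stopped and read Ex 365/Em 440 for AC50.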

[2] = NFAT Signaling Pathway (AID 444; active means well fitted curve in either direction with a large enough effect, not every such curve was filed as active;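 further: carbachol stimulus at about its EC50 of 1 µM final; on the % scale 0 is the no-effect control and ±100 the full control effect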); conditions: Jurkat NFAT-bla M1, carbachol, beta-lactamase ratio, 5 h; at 7.69 µM (top of the series) unless noted
Procedure, shortened: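 Jurkat cells with NFAT-driven β-lactamase reporter and co-expressed M1 receptor, stimulated with carbachol (final 1 uM, ~EC50), compound titration, 5 h at 37 °C. CCF4 loaded 1 h at RT; 460/530 nm ratio gave %activity and AC50.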

[3] = Stat Signaling Pathway (AID 446; active means well fitted curve in either direction with a large enough effect, not every such curve was filed as active;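 further: ME-180 cervical cancer cells given 40 pM IL-6 alongside compound; SIE-controlled beta-lactamase reporter measured as 460/530 nm FRET emission ratio; on the % scale 0 is the no-effect control and ±100 the full control effect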); conditions: ME-180 SIE beta-lactamase reporter, IL-6 stimulated, 5 h; at 7.69 µM (top of the series) unless noted
Procedure, shortened: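 IL-6/STAT signaling read in ME-180 cells via an SIE beta-lactamase reporter. Stimulus was 40 pM IL-6 (its AC50) for 5 hrs, so both activation and inhibition register.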

[4] = biological target: Glucocorticoid receptor (Homo sapiens) (UniProt P04150); test: GR-GFP Redistribution (AID 450;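 active means compounds whose dose series gives a full or clear partial fitted curve of increased nuclear translocation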; further: potency means the concentration at half of the fitted maximal effect); conditions: U2OS GR-GFP nuclear translocation, laser cytometry, 2 h
Chain of Glucocorticoid receptor (Homo sapiens) (P04150 whole entry, looked up, the tested form may be a part): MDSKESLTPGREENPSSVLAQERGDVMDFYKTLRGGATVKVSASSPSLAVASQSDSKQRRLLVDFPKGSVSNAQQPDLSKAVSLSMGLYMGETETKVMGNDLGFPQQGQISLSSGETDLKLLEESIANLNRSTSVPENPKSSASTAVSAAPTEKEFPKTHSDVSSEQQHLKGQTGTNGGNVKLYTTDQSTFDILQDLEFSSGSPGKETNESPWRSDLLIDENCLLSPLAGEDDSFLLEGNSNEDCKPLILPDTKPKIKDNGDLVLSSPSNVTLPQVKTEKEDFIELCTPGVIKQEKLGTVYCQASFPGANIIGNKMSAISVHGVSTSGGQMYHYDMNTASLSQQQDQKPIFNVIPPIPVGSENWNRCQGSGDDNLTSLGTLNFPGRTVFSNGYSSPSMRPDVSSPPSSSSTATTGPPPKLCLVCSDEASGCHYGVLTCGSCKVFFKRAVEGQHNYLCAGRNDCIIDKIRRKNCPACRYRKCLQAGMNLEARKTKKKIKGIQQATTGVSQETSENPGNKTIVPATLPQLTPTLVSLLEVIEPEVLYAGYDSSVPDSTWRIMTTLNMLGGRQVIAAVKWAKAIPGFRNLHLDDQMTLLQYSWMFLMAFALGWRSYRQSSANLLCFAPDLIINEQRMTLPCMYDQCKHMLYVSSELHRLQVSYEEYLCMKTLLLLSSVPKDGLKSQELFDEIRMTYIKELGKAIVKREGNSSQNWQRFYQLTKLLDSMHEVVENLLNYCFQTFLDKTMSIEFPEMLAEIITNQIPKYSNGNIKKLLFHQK

[5] = biological target: Glucocorticoid receptor (Homo sapiens) (UniProt P04150); test: GR-EFC Redistribution (AID 451; calls by dose curve; further: potency means the concentration at half of the fitted maximal effect); conditions: CHO-K1 GR-EFC translocation, beta-gal luminescence, 2 h
Procedure, shortened: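 CHO-K1 cells expressing nuclear EA and GR-ED fragments of b-gal; compounds titrated up to 46 uM final, 2 h at 37 C. GR nuclear translocation read as complemented b-gal luminescence after 1 h RT detection.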

[6] = biological target: Mitogen-activated protein kinase 10 (Mus musculus) (UniProt Q61831); test: JNK3 AlphaScreen Assay (AID 530; active means well fitted curve in either direction with a large enough effect, not every such curve was filed as active;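 further: kinase came from lysate of stimulated human HepG2 cells; signal reports phosphorylation of biotinylated GST-cJun 1-79 at Ser73 with 10 µM ATP; on the % scale 0 is the no-effect control and ±100 the full control effect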); conditions: JNK3 lysate, c-Jun phosphorylation; series mostly up to 57.1 µM
Procedure, shortened: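 Pre-activated (IL-1β/TNFα) JNK3 in HepG2 lysates phosphorylates biotin-GST-cJun(1-79), 10 uM ATP; anti-phospho-cJun(Ser73) AlphaScreen read at room temperature, pH 7.6 Tris buffer. Compounds pre-incubated 15 min as titrations.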

[7] = biological target: 3',5'-cyclic-AMP phosphodiesterase 4B (Homo sapiens) (UniProt Q07343); test: qHTS Assay for Inhibitors of PDE-IV (AID 607; active means well fitted activation curve with a large enough effect in the main read-out, with a control signal flat, not every such curve was filed as active; further: % of control where 0% means no effect); conditions: HEK293 ACTOne CNG channel cells, membrane potential fluorescence; series mostly up to 22.9 µM
Chain of 3',5'-cyclic-AMP phosphodiesterase 4B (Homo sapiens) (Q07343 whole entry, looked up): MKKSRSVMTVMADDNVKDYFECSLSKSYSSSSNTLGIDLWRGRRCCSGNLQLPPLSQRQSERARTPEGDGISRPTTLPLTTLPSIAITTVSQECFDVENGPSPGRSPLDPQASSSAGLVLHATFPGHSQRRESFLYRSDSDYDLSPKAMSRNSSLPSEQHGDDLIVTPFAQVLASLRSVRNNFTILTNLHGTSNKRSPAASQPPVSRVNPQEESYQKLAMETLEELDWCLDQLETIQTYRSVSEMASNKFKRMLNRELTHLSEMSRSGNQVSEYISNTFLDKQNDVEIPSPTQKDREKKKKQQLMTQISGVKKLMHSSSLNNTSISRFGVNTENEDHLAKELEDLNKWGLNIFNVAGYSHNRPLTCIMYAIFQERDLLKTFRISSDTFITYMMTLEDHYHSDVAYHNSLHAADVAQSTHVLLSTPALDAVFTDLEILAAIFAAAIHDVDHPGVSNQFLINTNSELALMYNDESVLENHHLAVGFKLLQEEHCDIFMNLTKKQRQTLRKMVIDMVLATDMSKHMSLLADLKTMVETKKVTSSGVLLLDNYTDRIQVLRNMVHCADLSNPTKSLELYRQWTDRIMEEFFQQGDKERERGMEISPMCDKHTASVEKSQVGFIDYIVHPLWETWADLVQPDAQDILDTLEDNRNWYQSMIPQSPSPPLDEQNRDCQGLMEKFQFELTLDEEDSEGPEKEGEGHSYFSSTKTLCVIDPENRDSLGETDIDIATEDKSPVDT
Procedure, shortened: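 Live HEK293 cells with a modified cyclic nucleotide-gated (CNG) channel report intracellular cAMP via membrane-potential dye fluorescence (ex 535/em 590 nm). Endogenous PDE-IV was targeted. Compounds were tested at up to 22.9 uM final; RO 20-1724 100 uM served as control.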

[8] = biological target: Dual specificity protein kinase CLK4 (Homo sapiens) (UniProt Q9HAZ1); test: qHTS Assay for Inhibitors of CDC-like Kinase 4 (Kinase-Glo Assay) (AID 1770); conditions: recombinant Clk4, Kinase-Glo ATP depletion luminescence; series mostly up to 66.7 µM; further: nearly all actives have a fitted effect of over 65% in size; further: potency means the concentration at half of the fitted maximal effect
Chain of Dual specificity protein kinase CLK4 (Homo sapiens) (Q9HAZ1 whole entry, looked up): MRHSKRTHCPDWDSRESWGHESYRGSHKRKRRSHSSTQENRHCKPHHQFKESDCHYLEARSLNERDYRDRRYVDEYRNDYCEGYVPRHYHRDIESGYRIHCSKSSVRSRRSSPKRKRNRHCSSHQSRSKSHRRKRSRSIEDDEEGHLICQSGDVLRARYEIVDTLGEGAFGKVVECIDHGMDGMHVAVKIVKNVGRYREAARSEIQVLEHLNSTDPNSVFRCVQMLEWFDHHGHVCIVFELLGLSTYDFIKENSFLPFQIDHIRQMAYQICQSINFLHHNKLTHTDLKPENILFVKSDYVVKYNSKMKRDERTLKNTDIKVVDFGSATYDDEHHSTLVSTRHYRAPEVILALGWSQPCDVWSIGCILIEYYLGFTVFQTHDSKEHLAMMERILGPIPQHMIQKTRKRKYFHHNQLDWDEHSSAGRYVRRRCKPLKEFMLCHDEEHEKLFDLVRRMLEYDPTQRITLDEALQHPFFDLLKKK
Procedure, shortened: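 Recombinant human Clk4 (25 nM) phosphorylated RS repeat peptide (100 uM) with 1 uM ATP in Tris pH 7.5/MgCl2/EGTA/DTT/Triton buffer for 4.5 h at room temperature. Residual ATP was quantified by Kinase-Glo luciferase luminescence.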

[9] = biological target: Dual specificity protein kinase CLK4 (Homo sapiens) (UniProt Q9HAZ1); test: qHTS Assay for Inhibitors of CDC-like Kinase 4 (ADP-Glo Assay) (AID 1771); conditions: recombinant CLK4, ADP-Glo luminescence; series mostly up to 80 µM; further: nearly all actives have a fitted effect of over 70% in size; further: potency means the concentration at half of the fitted maximal effect
Procedure, shortened: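 25 nM Clk4 with 100 uM RS repeat peptide and 1 uM ATP (final) in buffer with 2 mM MgCl2, 0.5 mM EGTA, 2.5 mM DTT, 0.01% Triton X-100; 1 h at room temperature; ADP-Glo luminescence for ADP formed.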

[10] = biological target: Dual specificity protein kinase CLK4 (Homo sapiens) (UniProt Q9HAZ1); test: qHTS Assay for Inhibitors of CDC-like Kinase 4 (ADP-FP Assay) (AID 1795); conditions: Transcreener ADP fluorescence polarization; series mostly up to 50 µM; further: nearly all actives have a fitted effect of over 60% in size; further: potency means the concentration at half of the fitted maximal effect
Procedure, shortened: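 Recombinant human Clk4 (6.25 nM) phosphorylated RS repeat peptide (100 uM) with 1 uM ATP in Tris pH 7.5/MgCl2/EGTA/DTT/Triton buffer for one hour. ADP was quantified by Transcreener competitive fluorescence polarization against an ADP calibration curve.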

[11] = biological target: Ubiquitin carboxyl-terminal hydrolase 1 (Homo sapiens) (UniProt O94782); test: Inhibitors of USP1/UAF1: Pilot qHTS (AID 504865); conditions: purified USP1/UAF1, Ub-rhodamine cleavage fluorescence; series mostly up to 54.9 µM;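 further: rhodamine fluorescence freed from ubiquitin-rhodamine substrate followed over time; top concentration of the series differs between compounds; on the % scale 0 is the no-effect control and ±100 the full control effect; nearly all actives have a fitted effect of over 35% in size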
Chain of Ubiquitin carboxyl-terminal hydrolase 1 (Homo sapiens) (O94782 whole entry, looked up): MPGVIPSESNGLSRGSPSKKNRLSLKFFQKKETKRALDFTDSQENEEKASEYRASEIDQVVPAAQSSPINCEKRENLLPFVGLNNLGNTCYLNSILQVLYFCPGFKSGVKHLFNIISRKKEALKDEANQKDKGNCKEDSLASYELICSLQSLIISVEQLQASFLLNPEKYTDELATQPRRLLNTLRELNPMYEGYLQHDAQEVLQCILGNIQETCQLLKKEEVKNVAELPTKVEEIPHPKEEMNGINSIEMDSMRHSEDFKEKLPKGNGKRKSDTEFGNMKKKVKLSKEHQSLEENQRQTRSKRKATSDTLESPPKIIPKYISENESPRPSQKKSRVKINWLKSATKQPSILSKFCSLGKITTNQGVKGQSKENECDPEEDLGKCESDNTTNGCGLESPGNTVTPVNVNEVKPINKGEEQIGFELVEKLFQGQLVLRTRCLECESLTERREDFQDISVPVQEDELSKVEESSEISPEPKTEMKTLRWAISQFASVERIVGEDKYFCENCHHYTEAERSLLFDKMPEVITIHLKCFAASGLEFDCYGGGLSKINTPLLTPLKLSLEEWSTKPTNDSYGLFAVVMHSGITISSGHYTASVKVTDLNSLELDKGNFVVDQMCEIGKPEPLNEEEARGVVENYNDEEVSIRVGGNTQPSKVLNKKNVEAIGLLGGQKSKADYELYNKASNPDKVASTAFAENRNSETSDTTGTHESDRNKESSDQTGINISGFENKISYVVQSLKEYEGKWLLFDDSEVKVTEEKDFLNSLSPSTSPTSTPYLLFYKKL
Procedure, shortened: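 USP1/UAF1 complex (1nM) preincubated with compound 15 min at room temperature, then Ub-Rho substrate (150nM final) added. Fluorescence read kinetically at 480/540 nm, 6 reads every 60 seconds. Buffer: 50mM HEPES pH 7.8, 0.5mM EDTA, 0.1 mg/ml BSA, 1mM TCEP, 0.01% Tween-20.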

[12] = Primary qHTS for small molecule stabilizers of the endoplasmic reticulum resident proteome: Secreted ER Calcium Modulated Protein (SERCaMP) assay (AID 1508630); conditions: SH-SY5Y GLuc-SERCaMP (Gaussia luciferase released on ER calcium loss) secretion, thapsigargin, luminescence; series mostly up to 38.4 µM; further: on the % scale 0 is the no-effect control and ±100 the full control effect
Procedure, shortened: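 GLuc-SERCaMP-expressing SH-SY5Y cells, pretreated 16 h with compound, are challenged with thapsigargin to empty ER calcium stores; after 4 h, coelenterazine is added directly to the medium and luminescence is imaged.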

[13] = biological target: Cytochrome P450 3A4 (Homo sapiens) (UniProt P08684); test: qHTS Assay for Activators of Cytochrome P450 3A4 (AID 885); conditions: recombinant CYP3A4, Luciferin-PPXE luminescence, 60 min; series mostly up to 57.1 µM; further: nearly all actives have a fitted effect of over 65% in size
Chain of Cytochrome P450 3A4 (Homo sapiens) (P08684 whole entry, looked up): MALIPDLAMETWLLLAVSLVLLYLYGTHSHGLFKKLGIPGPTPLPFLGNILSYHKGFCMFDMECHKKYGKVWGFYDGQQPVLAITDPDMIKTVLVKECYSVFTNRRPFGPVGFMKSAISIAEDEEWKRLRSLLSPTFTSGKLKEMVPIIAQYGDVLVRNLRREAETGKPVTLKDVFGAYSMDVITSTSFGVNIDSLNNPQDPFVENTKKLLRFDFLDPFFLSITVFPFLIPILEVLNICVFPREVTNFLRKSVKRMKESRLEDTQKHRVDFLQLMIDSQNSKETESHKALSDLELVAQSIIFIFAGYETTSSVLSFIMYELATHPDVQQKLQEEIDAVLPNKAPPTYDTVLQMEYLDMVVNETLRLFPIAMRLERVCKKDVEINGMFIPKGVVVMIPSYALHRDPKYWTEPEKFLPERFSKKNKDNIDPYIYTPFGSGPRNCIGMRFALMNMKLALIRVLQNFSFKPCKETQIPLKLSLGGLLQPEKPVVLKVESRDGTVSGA
Procedure, shortened: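 Quantitative HTS format: compounds preincubated with 20nM human CYP3A4 and Luciferin-PPXE substrate at KM, reaction started by NADPH regeneration, stopped after 60 min, luciferase luminescence read 20 min later.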

[14] = qHTS Assay for Identification of Small Molecule Agonists for Hypoxia Response Element Signaling Pathway (AID 914; active means well fitted activation curve with a large enough effect in the signal ratio, with a control signal flat, not every such curve was filed as active; the % refers to the signal ratio; further: potency means the concentration at half of the fitted maximal effect); conditions: ME-180 HRE-bla reporter, beta-lactamase ratio, CoCl2, 17 h; activation: active compounds read high
Procedure, shortened: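 ME-180 cells carrying an HRE-driven beta-lactamase reporter were treated with compounds in a titration series plus an EC50 level of CoCl2 for 17 h at 37 degrees Celsius; CCF4 readout as the 460nm/530nm ratio gave AC50 values.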

[15] = biological target: Cytochrome P450 1A2 (Homo sapiens) (UniProt P05177); test: p450-cyp1a2 (AID 410; calls by dose curve; further: potency means the concentration at half of the fitted maximal effect); conditions: recombinant CYP1A2, luciferin-ME demethylation, luminescence; series mostly up to 57 µM
Chain of Cytochrome P450 1A2 (Homo sapiens) (P05177 whole entry, looked up): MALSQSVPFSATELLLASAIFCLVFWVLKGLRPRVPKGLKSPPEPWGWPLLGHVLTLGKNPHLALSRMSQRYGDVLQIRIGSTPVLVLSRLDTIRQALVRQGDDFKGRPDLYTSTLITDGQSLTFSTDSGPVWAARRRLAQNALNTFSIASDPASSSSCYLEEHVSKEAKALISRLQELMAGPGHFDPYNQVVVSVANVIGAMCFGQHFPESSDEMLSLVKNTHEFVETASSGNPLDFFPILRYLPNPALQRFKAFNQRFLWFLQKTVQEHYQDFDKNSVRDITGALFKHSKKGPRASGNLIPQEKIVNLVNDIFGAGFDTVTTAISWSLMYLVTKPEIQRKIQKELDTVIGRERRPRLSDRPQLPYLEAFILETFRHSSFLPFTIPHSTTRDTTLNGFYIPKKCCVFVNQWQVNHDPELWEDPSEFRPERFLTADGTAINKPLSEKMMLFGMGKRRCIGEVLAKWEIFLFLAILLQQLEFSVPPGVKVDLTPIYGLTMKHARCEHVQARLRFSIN
Procedure, shortened: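 20nM CYP1A2 with 100uM Luciferin-ME (at Km) in 100mM KPO4; compound preincubated 10 min, NADPH regeneration added, 60 min at room temperature. Luciferin quantified by luminescence after detection reagent; normalized to 57 uM furafylline.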

[16] = biological target: Cytochrome P450 2C9 (Homo sapiens) (UniProt P11712); test: qHTS Assay for Inhibitors and Substrates of Cytochrome P450 2C9 (AID 883); conditions: recombinant CYP2C9, luciferin-H luminescence, 60 min; series mostly up to 57.1 µM; further: potency means the concentration at half of the fitted maximal effect; nearly all actives have a fitted effect of over 60% in size
Chain of Cytochrome P450 2C9 (Homo sapiens) (P11712 whole entry, looked up): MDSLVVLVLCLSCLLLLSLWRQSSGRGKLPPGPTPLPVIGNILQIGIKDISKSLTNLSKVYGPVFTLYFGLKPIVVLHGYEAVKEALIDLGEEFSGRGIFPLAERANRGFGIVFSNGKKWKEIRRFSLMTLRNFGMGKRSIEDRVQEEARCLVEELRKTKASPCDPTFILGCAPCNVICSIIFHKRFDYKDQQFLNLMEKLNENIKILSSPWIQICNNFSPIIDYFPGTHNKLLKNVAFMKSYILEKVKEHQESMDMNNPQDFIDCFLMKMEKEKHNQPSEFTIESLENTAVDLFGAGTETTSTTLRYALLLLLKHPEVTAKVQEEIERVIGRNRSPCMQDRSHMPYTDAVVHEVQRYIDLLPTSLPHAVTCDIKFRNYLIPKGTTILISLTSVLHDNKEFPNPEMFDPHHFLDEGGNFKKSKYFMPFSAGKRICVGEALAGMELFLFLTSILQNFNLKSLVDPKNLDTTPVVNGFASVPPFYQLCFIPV
Procedure, shortened: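 Signal: luciferase luminescence reporting luciferin produced by CYP2C9. Conditions: 10nM enzyme, Luciferin-H 100uM at KM, 25mM KPO4, 37C, 60 min NADPH-driven reaction. Reference: 57uM sulphaphenazole as 100% inhibition.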

[17] = biological target: Cytochrome P450 3A4 (Homo sapiens) (UniProt P08684); test: qHTS Assay for Inhibitors and Substrates of Cytochrome P450 3A4 (AID 884); conditions: recombinant CYP3A4, Luciferin-PPXE luminescence; series mostly up to 57.1 µM; further: potency means the concentration at half of the fitted maximal effect; nearly all actives have a fitted effect of over 50% in size
Procedure, shortened: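 20 nM human CYP3A4 with 25 uM Luciferin-PPXE (at KM) in 200 mM KPO4, preincubated 10 min with compound; NADPH regeneration started a 60 min RT reaction. Luciferin detected by luminescence, normalized to 57 uM ketoconazole as full inhibition.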

Compound | Potency [1] [µM] | activity change, negative = inhibition [2] | activity, negative = inhibition [3] [%] | Potency [4] [µM] | Potency [5] [µM] | Potency [6] | Potency [7] | Potency [8] | Potency [9] | Potency [10] | Potency [11] | outcome [12] | Potency [13] | Potency [14] | Potency [15] | Potency [16] | Potency [17]
Cn1c(=O)c(-c2cc(F)cc(F)c2)nc2cnc(Nc3ccccc3)nc21 | > 11.4 | 6.94% | 4.13 | > 9.22 | > 46 | inactive | inactive | inactive | inactive | inactive | inactive | inactive | – | – | – | – | –
N#CCCn1c(=O)c(-c2ccc(F)cc2)nc2cnc(N3CCNCC3)nc21 | > 11.4 | – | – | > 9.22 | > 46 | inactive | inactive | inactive | inactive | inactive | inactive | inactive | inactive | 3.16 µM (active) | – | – | –
CN(C)c1ncc2nc(-c3ccc(F)cc3)c(=O)n(CCc3ccccc3)c2n1 | > 11.4 | 162% [activator] (active) | – | > 9.22 | > 46 | – | inactive | inactive | inactive | inactive | inactive | inactive | – | 1 µM (active) | 2.51 µM (active) | – | –
CCNc1ncc2nc(-c3ccc(F)cc3)c(=O)n(Cc3ccc(F)cc3)c2n1 | > 11.4 | 18.8% | – | > 9.22 | > 46 | inactive | inactive | inactive | inactive | inactive | – | inactive | – | 1.58 µM (active) | 20 µM (active) | – | –
COCCNc1ncnc2ccc(-c3c(C)noc3C)cc12 | > 11.4 | – | – | > 46 | > 46 | inactive | inactive | 3.98 µM (active) | 0.708 µM (active) | 1.41 µM (active) | inactive | inactive | inactive | 1.58 µM (active) | 3.98 µM (active) | – | –
COc1cccc(Cn2c(=O)c(-c3cccs3)nc3cnc(OC)nc32)c1 | > 11.4 | 25.8% | – | > 9.22 | > 46 | – | – | inactive | inactive | inactive | inactive | inactive | inactive | – | 3.16 µM (active) | 3.16 µM (active) | 3.98 µM (active)
CN(C)c1ncnc2ccc(-c3ccc4c(c3)OCO4)cc12 | > 11.4 | -4.71% | 1.73 | > 46 | > 46 | inactive | inactive | 0.199 µM (active) | 0.158 µM (active) | 0.1 µM (active) | inactive | inactive | – | – | – | – | –

Reference: PubChem BioAssay (NCATS)
